{"source": "the supplement of paper PMC8728848", "binders": {"B1": {"name": "PX9961A-pdi-456-24-456 (Parabacteroides distasonis) (protein)", "chain": "KTSSTQLPTIDAISSVADLTNAVNGVYEQQATEVGSYGAEFTLLADLRSGDFQSISTVNHAGPMYRYQTGKNDEMVYSFYKLFYNSLARLNNVLAAAENLEGADVDILKGELYAMRALYHFDLARVFAKLPSTTDMNDLGIVLSTEVYPTDYIGTRATLQQTYDQILKDIETALPLLSKDKQTGHINYWGALAIRARAYLYLEKNKEALADCKEIIASSPYKLYTRDEYIGAWDKEGTNEAIFEILVTPNYNAQRNSIGYFTHASGYGECAATESFLEELAKHPGDIRTELFAKETDNGYDGTYPQKYKGRDGQIYVNNPKVVRLSEVYLIAAEAALKAGDTSAAAGYMNTLRKNRIENYTDVASITLDDILLERRLELFTEGHTAWDAWRNGKSVNNKFVGEVKPGDYRTIMAIPIGEITVSRGQLIQNPGY"}}, "assay_in_all_cases": "glycan array binding signal (z-score within array); higher = stronger binding", "settings_in_all_cases": "glycan notation: IUPAC condensed, linker removed", "key": {"[1]": {"target": "Fuc(a1-2)Gal(b1-3)GalNAc(b1-3)Gal(a1-4)Gal(b1-4)Glc", "method_in_brief": "(§1)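 Negative Z-scores can be read as non-binding. The Z-score is calculated within each array and then averaged across arrays of one protein sequence at different concentrations or buffers and across linkers. Arrays, 3228 in all, were curated from the Consortium for Functional Glycomics database and kept only where the protein sequence was available.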"}, "[2]": {"target": "Fuc(a1-2)Gal(b1-3)GlcNAc6S", "method_in_brief": "as §1"}, "[3]": {"target": "Fuc(a1-2)Gal(b1-3)[Fuc(a1-4)]GlcNAc(b1-2)Man(a1-3)[Fuc(a1-2)Gal(b1-3)[Fuc(a1-4)]GlcNAc(b1-2)Man(a1-6)]Man(b1-4)GlcNAc(b1-4)[Fuc(a1-6)]GlcNAc(b1-4)[Fuc(a1-6)]GlcNAc", "method_in_brief": "as §1"}, "[4]": {"target": "Fuc(a1-2)Gal(b1-4)GlcNAc(b1-3)Gal(b1-4)GlcNAc(b1-3)Gal(b1-4)GlcNAc", "method_in_brief": "as §1"}, "[5]": {"target": "Fuc(a1-2)Gal6S(b1-4)Glc6S", "method_in_brief": "as §1"}, "Fuc(a1-2)[Gal(a1-3)]Gal": {"target": "Fuc(a1-2)[Gal(a1-3)]Gal", "method_in_brief": "as §1"}, "[6]": {"target": "Fuc(a1-2)[GalNAc(a1-3)]Gal(b1-4)[Fuc(a1-3)]GlcNAc(b1-3)GalNAc", "method_in_brief": "as §1"}, "[7]": {"target": "Fuc(a1-3)[Gal3S(b1-4)]GlcNAc6S", "method_in_brief": "as §1"}, "Fuc(a1-4)GlcNAc": {"target": "Fuc(a1-4)GlcNAc", "method_in_brief": "as §1"}, "[8]": {"target": "Gal(a1-3)Gal(b1-4)GlcNAc(b1-2)Man(a1-3)[Gal(a1-3)Gal(b1-4)GlcNAc(b1-2)Man(a1-6)]Man(b1-4)GlcNAc(b1-4)GlcNAc", "method_in_brief": "as §1"}, "[9]": {"target": "Gal(a1-3)Gal(b1-4)[Fuc(a1-3)]GlcNAc(b1-2)Man(a1-3)[Gal(a1-3)Gal(b1-4)[Fuc(a1-3)]GlcNAc(b1-2)Man(a1-6)]Man(b1-4)GlcNAc(b1-4)GlcNAc", "method_in_brief": "as §1"}, "Gal(a1-3)GalNAc": {"target": "Gal(a1-3)GalNAc", "method_in_brief": "as §1"}, "[10]": {"target": "Gal(a1-4)Gal(b1-4)GlcNAc(b1-2)Man(a1-3)[Gal(a1-4)Gal(b1-4)GlcNAc(b1-2)Man(a1-6)]Man(b1-4)GlcNAc(b1-4)GlcNAc", "method_in_brief": "as §1"}, "[11]": {"target": "Gal(a1-4)Gal(b1-4)GlcNAc(b1-3)Gal(b1-4)Glc", "method_in_brief": "as §1"}, "[12]": {"target": "Gal(b1-3)GlcNAc(b1-3)Gal(b1-4)GlcNAc(b1-2)[Gal(b1-3)GlcNAc(b1-3)Gal(b1-4)GlcNAc(b1-6)]Man(a1-6)[Gal(b1-3)GlcNAc(b1-3)Gal(b1-4)GlcNAc(b1-2)Man(a1-3)]Man(b1-4)GlcNAc(b1-4)[Fuc(a1-6)]GlcNAc", "method_in_brief": "as §1"}, "[13]": {"target": "Gal(b1-4)GalNAc(b1-3)[Fuc(a1-2)]Gal(b1-4)GlcNAc", "method_in_brief": "as §1"}, "[14]": {"target": "Gal(b1-4)GlcNAc(b1-2)[Gal(b1-4)GlcNAc(b1-6)]Man(a1-6)[Gal(b1-4)GlcNAc(b1-2)Man(a1-3)]Man(b1-4)GlcNAc(b1-4)[Fuc(a1-6)]GlcNAc", "method_in_brief": "as §1"}, "[15]": {"target": "Gal(b1-4)GlcNAc(b1-3)Gal(b1-3)GalNAc", "method_in_brief": "as §1"}, "[16]": {"target": "Gal(b1-4)GlcNAc(b1-3)Gal(b1-4)GlcNAc(b1-2)Man(a1-3)[Gal(b1-4)GlcNAc(b1-3)Gal(b1-4)GlcNAc(b1-2)Man(a1-6)]Man(b1-4)GlcNAc(b1-4)GlcNAc", "method_in_brief": "as §1"}, "[17]": {"target": "Gal(b1-4)GlcNAc(b1-3)Gal(b1-4)GlcNAc(b1-2)Man(a1-3)[Gal(b1-4)GlcNAc(b1-3)Gal(b1-4)GlcNAc(b1-2)Man(a1-6)]Man(b1-4)GlcNAc(b1-4)[Fuc(a1-6)]GlcNAc", "method_in_brief": "as §1"}, "[18]": {"target": "Gal(b1-4)GlcNAc(b1-3)Gal(b1-4)GlcNAc(b1-3)Gal(b1-4)GlcNAc(b1-2)[Gal(b1-4)GlcNAc(b1-3)Gal(b1-4)GlcNAc(b1-3)Gal(b1-4)GlcNAc(b1-6)]Man(a1-6)[Gal(b1-4)GlcNAc(b1-3)Gal(b1-4)GlcNAc(b1-3)Gal(b1-4)GlcNAc(b1-2)Man(a1-3)]Man(b1-4)GlcNAc(b1-4)[Fuc(a1-6)]GlcNAc", "method_in_brief": "as §1"}, "[19]": {"target": "Gal(b1-4)GlcNAc(b1-3)Gal(b1-4)GlcNAc(b1-3)Gal(b1-4)GlcNAc(b1-3)Gal(b1-4)GlcNAc(b1-2)Man(a1-3)[Gal(b1-4)GlcNAc(b1-3)Gal(b1-4)GlcNAc(b1-3)Gal(b1-4)GlcNAc(b1-3)Gal(b1-4)GlcNAc(b1-2)Man(a1-6)]Man(b1-4)GlcNAc(b1-4)GlcNAc", "method_in_brief": "as §1"}}, "note": "The sample as a whole holds a higher share of the strongest signals than the screen did."}
{"binder": "B1", "values": [{"measurement": "glycan array binding signal (z-score)", "setting": "[1]", "result": -0.216}, {"measurement": "glycan array binding signal (z-score)", "setting": "[2]", "result": 0.178}, {"measurement": "glycan array binding signal (z-score)", "setting": "[3]", "result": 0.196}, {"measurement": "glycan array binding signal (z-score)", "setting": "[4]", "result": -0.148}, {"measurement": "glycan array binding signal (z-score)", "setting": "[5]", "result": -0.221}, {"measurement": "glycan array binding signal (z-score)", "setting": "Fuc(a1-2)[Gal(a1-3)]Gal", "result": 1.54}, {"measurement": "glycan array binding signal (z-score)", "setting": "[6]", "result": 0.753}, {"measurement": "glycan array binding signal (z-score)", "setting": "[7]", "result": -0.41}, {"measurement": "glycan array binding signal (z-score)", "setting": "Fuc(a1-4)GlcNAc", "result": 7.24}, {"measurement": "glycan array binding signal (z-score)", "setting": "[8]", "result": 0.21}, {"measurement": "glycan array binding signal (z-score)", "setting": "[9]", "result": 0.63}, {"measurement": "glycan array binding signal (z-score)", "setting": "Gal(a1-3)GalNAc", "result": -0.152}, {"measurement": "glycan array binding signal (z-score)", "setting": "[10]", "result": 0.514}, {"measurement": "glycan array binding signal (z-score)", "setting": "[11]", "result": 0.043}, {"measurement": "glycan array binding signal (z-score)", "setting": "[12]", "result": 1.83}, {"measurement": "glycan array binding signal (z-score)", "setting": "[13]", "result": -0.317}, {"measurement": "glycan array binding signal (z-score)", "setting": "[14]", "result": 2.12}, {"measurement": "glycan array binding signal (z-score)", "setting": "[15]", "result": -0.575}, {"measurement": "glycan array binding signal (z-score)", "setting": "[16]", "result": 2.2}, {"measurement": "glycan array binding signal (z-score)", "setting": "[17]", "result": 2.48}, {"measurement": "glycan array binding signal (z-score)", "setting": "[18]", "result": 2.11}, {"measurement": "glycan array binding signal (z-score)", "setting": "[19]", "result": 0.035}]}
